Assay outcomes from PubChem.
Sampled rows, rich in hits. Any-hit rate of the full collection: about 17%.
ATXN viability = cell viability loss in ATXN counter-screen; S2 cells (HEK-293 line with an ATXN2-luciferase reporter) viability, CellTiter-Fluor protease fluorescence, 24 h; 0.49% of 400,000 active; AID 651635; Potency, µM (doses to about 56.7 µM), most hits filed as cytotoxic; further: nearly all actives have a fitted effect of over 40% in size
DT40 TDP1 no CPT = qHTS for Inhibitors of human tyrosyl-DNA phosphodiesterase 1 (TDP1): qHTS in cells in absence of CPT | 15% of 420,000 active | Potency, µM (doses to about 46.2 µM), for inactives: at the top dose activity change, negative = growth inhibition, most hits filed as inhibitors | DT40 Tdp1-/- hTDP1 cells, no CPT, ATP luminescence, 48 h | AID 686978, 2013; further: on the % scale 0 is the no-effect control and ±100 the full control effect; nearly all actives have a fitted effect of over 55% in size
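Growth of hTDP1-complemented DT40 Tdp1-knockout cells is measured by ATP luminescence after at least 48 hr compound exposure at 37 °C, with DMSO substituting for the 20 nM CPT used in the parallel screen.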
TGFb SMAD3 inh = TGF-b pathway inhibition; HepG2 CAGA-GFP TGF-b/SMAD3 reporter, GFP fluorescence, 18 h; TGF-beta stimulated, 500 pg/mL final; Potency, µM (titrated, usually from 46.1 µM), for inactives: at the highest dose activity, negative = inhibition, usual class: inhibitors; 1.2% of 410,000 active; further: on the % scale 0 is the no-effect control and ±100 the full control effect; nearly all actives have a fitted effect of over 65% in size
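Inhibition of TGF-beta-driven CAGA-GFP reporter expression in HEPG2 cells is measured by cellular GFP fluorescence after 18 h stimulation with 500 pg/mL recombinant TGF-beta in 1% FBS medium at 37 degrees C.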
HepG2 tox = HepG2 cytotoxicity, counter-screen for TGF-b inhibitors; HepG2 CAGA-GFP viability, ATP luminescence, 18 h; Potency, µM (titrated, usually from 46.1 µM), inactives show top-dose activity change, negative = cytotoxicity, usual class: cytotoxic; 0.76% of 410,000 active
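HepG2 CAGA-GFP cells (1000/well, DMEM with 1% FBS) received compound, then TGF-beta at 500 pg/mL final, and were incubated 18 hours at 37 degrees C. Viability was read by CellTiter-Glo luminescence. Media-only wells were set as complete cell-killing and DMSO as no toxicity.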
DT40 TDP1 CPT = growth inhibition of DT40 Tdp1-/-;hTDP1 cells with camptothecin (screen for TDP1 inhibitors); 12% of 420,000 active; Potency, µM (doses to about 46.2 µM), inactives show top-dose activity change, negative = growth inhibition, actives largely listed as inhibitors; AID 686979; chicken DT40 Tdp1-/-;hTDP1 cells + 20 nM CPT, ATP luminescence, 48 h; further: on the % scale 0 is the no-effect control and ±100 the full control effect; nearly all actives have a fitted effect of over 55% in size
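Cell growth measured by CellTiter-Glo luminescence after a minimum 48 h, 37 C compound exposure with 20 nM CPT in Tdp1-knockout DT40 cells stably expressing hTDP1, seeded 400/well; qHTS titration format.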
ATXN2 expr inh = reduces ATXN2 reporter expression in HEK-293 cells. HEK-293 ATXN2-luciferase reporter, luminescence, 24 h. Potency, µM (series often up to 57 µM), for the others: at the highest dose activity change, negative = inhibition, most hits filed as inhibitors. AID 1745845. 0.72% of 360,000 active; further: on the % scale 0 is the no-effect control and ±100 the full control effect; nearly all actives have a fitted effect of over 55% in size
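ATXN2-luciferase reporter cells (luciferase flanked by upstream and downstream ATXN2 gene portions) were treated 24 h at 37 °C with compounds at up to 57 uM. SteadyGlo luminescence gave expression; GF-AFC fluorescence gave viability.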
* marks the source's active call; other numbers are inactive results; i = inactive; u = inconclusive; x = no result shown; [ ] = dose if it differs, or a comment. The call rests on the fitted dose curve; in most records, active means well fitted curve in the direction sought with a large enough effect; inconclusive means small, poorly fitted or top-dose-only effect, or another doubt; inactive means no such curve, though single readings can be large; an effect the other way counts as inactive or inconclusive. Potency means the concentration at half of the fitted maximal effect.

SMILES | ATXN viability | DT40 TDP1 no CPT | TGFb SMAD3 inh | HepG2 tox | DT40 TDP1 CPT | ATXN2 expr inh
CCCCCCCCCCCCCCCCCCNc1ccn(C2OC(COP(=O)(O)OCC3OC(n4cc(F)c(=O)[nH]c4=O)CC3O)C(O)C2O)c(=O)n1 (stereo not given) | u | 0.0411µM* | u | -33.2% | 0.13µM* | u
Cc1ccc(S(=O)(=O)ON2C(=O)c3cccc4cccc(c34)C2=O)cc1 | i | 16.4µM* | 18.5% | 20.5% | u | x
Cn1nc(-c2ccccc2)cc1NS(=O)(=O)c1ccc(C#N)cc1 | i | -0.9% | 37.4% | 3.9% | -5.7% | -5.2%
Cc1cc(NC(=O)CSc2nc(-c3cccs3)nc3ccccc23)no1 | u | 1.84µM* | -23.4% | -8.9% | 2.31µM* | -19.2%
CCC(C)c1ccccc1OCCOCCN1CCCC1 (stereo not given) | i | u | 3.8% | -14.6% | u | -5.6%
CC(=O)N/N=C/c1cc(C(C)C)cc(/C=N/NC(C)=O)c1O | x | u | 15.8% | -0.4% | u | u
Cc1ccc(C)c(-c2cc(C(=O)Nc3sc(C)c(C)c3C(N)=O)c3ccccc3n2)c1 | u | u | -18.9% | -11.7% | 20.6µM* | u
Cc1nc2ccccc2n1C(=O)c1ccc(Cl)cc1[N+](=O)[O-] | u | 8.5% | 6.8% | 1.1% | -15.8% | 3.5%
CC1COC(Cn2c3ccccc3c3ccccc32)O1 (stereo not given) | i | 18.4µM* | 23.4% | -3.3% | u | -16.9%
COc1cc(C(=O)OCCN2CCOCC2)cc(OC)c1OC | i | -5.6% | 2.0% | -44.5% | -16.4% | -1.5%
CCCCCC1C(=O)CCC1CC(=O)O (stereo not given) | x | -7.3% | x | x | -1.1% | x
CCN(CC(=O)Nc1ccc2c(c1)OCCO2)C(=O)CSCC(=O)Nc1ccc(C)cc1 | u | -12.0% | -19.4% | -24.0% | 2.6% | -4.1%
COc1cc(OC)c(C2=NOC(C(=O)NCCc3ccccc3)C2)cc1Cl (stereo not given) | i | -14.4% | u | -9.2% | 0.6% | -0.9%
O=C(N=Nc1c(O)[nH]c2ccccc12)c1cccc(S(=O)(=O)Nc2ccccc2Cl)c1 | i | -9.2% | -8.5% | 2.8% | u | x
Cc1ccc(C)c(N2CCN(C(=S)Nc3ccc4nc(N5CCN(C)CC5)cc(C)c4c3)CC2)c1 | i | 11.6µM* | u | 10µM* | 16.4µM* | u
COc1cc(C(=O)NCC(c2cccnc2)N2CCN(c3ccc(F)cc3)CC2)cc(OC)c1OC (stereo not given) | u | 20.6µM* | 3.1% | 1.4% | u | -34.4%[11.3 µM]
CCN1CCN(c2ccc(S(=O)(=O)N3CCOCC3)cc2NC(=O)c2cc(Cl)nc3ccccc23)CC1 | i | 16.4µM* | 13.8% | -6.8% | u | 4.0%
N#C/C(=C(/O)c1ccc(Cl)cc1)c1nc2ccccc2[nH]1 | i | 11.6% | 6.5% | 2.3% | -1.9% | 2.7%
O=C(CN(c1ccc2c(c1)OCCO2)S(=O)(=O)c1ccccc1)NCc1ccc(Cl)cc1 | i | u | -2.0% | 15.2% | u | -1.2%
CCOc1ccccc1N(CC(=O)N1CCCCCC1)S(=O)(=O)c1ccc(C)cc1 | i | u | -1.4% | -28.6% | 23.1µM* | -2.8%
S=c1[nH]nc(-c2ccc(Br)cc2)n1Cc1ccccc1 | i | u | 5.0% | -5.8% | u | -15.1%
COc1ccc(CCC(=O)OCC(=O)NCc2ccccc2)cc1 | u | -3.1% | -0.8% | 10.7% | -11.1% | -1.4%
COc1ccc(CCNCC(=O)N2C(C)CCCC2C)cc1OC (stereo not given) | i | -11.4% | -4.8% | 6.1% | 9.0% | -12.8%
CCN(CC)C(=O)Cn1cc(C(=O)C(=O)Nc2ccc3c(c2)OCCO3)c2ccccc21 | i | 23.1µM* | 0.0% | 2.6% | 18.4µM* | 9.2%
